Measured values: ChEMBL document CHEMBL1961873, “Compounds: GSK PKIS; Assays: Nanosyn kinase panel” (2012)

What was measured:
[1] = molecular target: Serine/threonine-protein kinase MRCK alpha (Homo sapiens) (UniProt Q5VT25); details: at 0.1 µM
[2] = molecular target: Serine/threonine-protein kinase MRCK alpha (Homo sapiens) (UniProt Q5VT25); details: at 1 µM
[3] = molecular target: Serine/threonine-protein kinase MRCK beta (Homo sapiens) (UniProt Q9Y5S2); details: at 0.1 µM
[4] = molecular target: Serine/threonine-protein kinase MRCK beta (Homo sapiens) (UniProt Q9Y5S2); details: at 1 µM
[5] = molecular target: Ribosomal protein S6 kinase alpha-5 (Homo sapiens) (UniProt O75582); details: at 0.1 µM
[6] = molecular target: Ribosomal protein S6 kinase alpha-5 (Homo sapiens) (UniProt O75582); details: at 1 µM
[7] = molecular target: Ribosomal protein S6 kinase alpha-4 (Homo sapiens) (UniProt O75676); details: at 0.1 µM
[8] = molecular target: Ribosomal protein S6 kinase alpha-4 (Homo sapiens) (UniProt O75676); details: at 1 µM
[9] = molecular target: Ribosomal protein S6 kinase beta-1 (Homo sapiens) (UniProt P23443); details: at 0.1 µM
[10] = molecular target: Ribosomal protein S6 kinase beta-1 (Homo sapiens) (UniProt P23443); details: at 1 µM
[11] = molecular target: T1, 3-phosphoinositide-dependent protein kinase 1 (Homo sapiens) (UniProt O15530); details: at 0.1 µM;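 further: values are mean inhibition of PDK1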
T1 sequence (whole entry): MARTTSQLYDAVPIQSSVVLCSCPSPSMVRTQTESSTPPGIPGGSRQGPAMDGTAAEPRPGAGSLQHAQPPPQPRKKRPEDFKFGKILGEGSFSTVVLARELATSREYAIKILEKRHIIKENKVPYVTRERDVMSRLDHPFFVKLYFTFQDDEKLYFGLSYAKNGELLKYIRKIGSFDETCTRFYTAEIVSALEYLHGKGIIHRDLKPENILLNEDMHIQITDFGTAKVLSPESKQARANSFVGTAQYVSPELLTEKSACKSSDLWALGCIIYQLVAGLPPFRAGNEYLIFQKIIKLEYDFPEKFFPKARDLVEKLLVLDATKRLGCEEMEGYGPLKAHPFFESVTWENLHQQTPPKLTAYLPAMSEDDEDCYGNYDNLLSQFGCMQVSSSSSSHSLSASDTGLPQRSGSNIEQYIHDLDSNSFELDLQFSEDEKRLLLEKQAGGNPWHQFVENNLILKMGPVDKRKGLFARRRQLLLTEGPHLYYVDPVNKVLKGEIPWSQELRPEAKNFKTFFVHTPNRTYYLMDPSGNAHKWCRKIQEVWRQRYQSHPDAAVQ

[12] = molecular target: cAMP-dependent protein kinase catalytic subunit alpha (Homo sapiens) (UniProt P17612); details: at 0.1 µM
[13] = molecular target: cAMP-dependent protein kinase catalytic subunit alpha (Homo sapiens) (UniProt P17612); details: at 1 µM
[14] = molecular target: Protein kinase C alpha type (Homo sapiens) (UniProt P17252); details: at 0.1 µM
[15] = molecular target: Protein kinase C alpha type (Homo sapiens) (UniProt P17252); details: at 1 µM
[16] = molecular target: Protein kinase C beta type (Homo sapiens) (UniProt P05771); details: at 0.1 µM
[17] = molecular target: Protein kinase C beta type (Homo sapiens) (UniProt P05771); details: at 1 µM
[18] = molecular target: Protein kinase C eta type (Homo sapiens) (UniProt P24723); details: at 0.1 µM
[19] = molecular target: Protein kinase C eta type (Homo sapiens) (UniProt P24723); details: at 1 µM
[20] = molecular target: Protein kinase C gamma type (Homo sapiens) (UniProt P05129); details: at 0.1 µM;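 further: values are mean percent inhibition of PKC gamma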

Serine/threonine-protein kinase MRCK beta (Homo sapiens), sequence (Q9Y5S2 whole entry): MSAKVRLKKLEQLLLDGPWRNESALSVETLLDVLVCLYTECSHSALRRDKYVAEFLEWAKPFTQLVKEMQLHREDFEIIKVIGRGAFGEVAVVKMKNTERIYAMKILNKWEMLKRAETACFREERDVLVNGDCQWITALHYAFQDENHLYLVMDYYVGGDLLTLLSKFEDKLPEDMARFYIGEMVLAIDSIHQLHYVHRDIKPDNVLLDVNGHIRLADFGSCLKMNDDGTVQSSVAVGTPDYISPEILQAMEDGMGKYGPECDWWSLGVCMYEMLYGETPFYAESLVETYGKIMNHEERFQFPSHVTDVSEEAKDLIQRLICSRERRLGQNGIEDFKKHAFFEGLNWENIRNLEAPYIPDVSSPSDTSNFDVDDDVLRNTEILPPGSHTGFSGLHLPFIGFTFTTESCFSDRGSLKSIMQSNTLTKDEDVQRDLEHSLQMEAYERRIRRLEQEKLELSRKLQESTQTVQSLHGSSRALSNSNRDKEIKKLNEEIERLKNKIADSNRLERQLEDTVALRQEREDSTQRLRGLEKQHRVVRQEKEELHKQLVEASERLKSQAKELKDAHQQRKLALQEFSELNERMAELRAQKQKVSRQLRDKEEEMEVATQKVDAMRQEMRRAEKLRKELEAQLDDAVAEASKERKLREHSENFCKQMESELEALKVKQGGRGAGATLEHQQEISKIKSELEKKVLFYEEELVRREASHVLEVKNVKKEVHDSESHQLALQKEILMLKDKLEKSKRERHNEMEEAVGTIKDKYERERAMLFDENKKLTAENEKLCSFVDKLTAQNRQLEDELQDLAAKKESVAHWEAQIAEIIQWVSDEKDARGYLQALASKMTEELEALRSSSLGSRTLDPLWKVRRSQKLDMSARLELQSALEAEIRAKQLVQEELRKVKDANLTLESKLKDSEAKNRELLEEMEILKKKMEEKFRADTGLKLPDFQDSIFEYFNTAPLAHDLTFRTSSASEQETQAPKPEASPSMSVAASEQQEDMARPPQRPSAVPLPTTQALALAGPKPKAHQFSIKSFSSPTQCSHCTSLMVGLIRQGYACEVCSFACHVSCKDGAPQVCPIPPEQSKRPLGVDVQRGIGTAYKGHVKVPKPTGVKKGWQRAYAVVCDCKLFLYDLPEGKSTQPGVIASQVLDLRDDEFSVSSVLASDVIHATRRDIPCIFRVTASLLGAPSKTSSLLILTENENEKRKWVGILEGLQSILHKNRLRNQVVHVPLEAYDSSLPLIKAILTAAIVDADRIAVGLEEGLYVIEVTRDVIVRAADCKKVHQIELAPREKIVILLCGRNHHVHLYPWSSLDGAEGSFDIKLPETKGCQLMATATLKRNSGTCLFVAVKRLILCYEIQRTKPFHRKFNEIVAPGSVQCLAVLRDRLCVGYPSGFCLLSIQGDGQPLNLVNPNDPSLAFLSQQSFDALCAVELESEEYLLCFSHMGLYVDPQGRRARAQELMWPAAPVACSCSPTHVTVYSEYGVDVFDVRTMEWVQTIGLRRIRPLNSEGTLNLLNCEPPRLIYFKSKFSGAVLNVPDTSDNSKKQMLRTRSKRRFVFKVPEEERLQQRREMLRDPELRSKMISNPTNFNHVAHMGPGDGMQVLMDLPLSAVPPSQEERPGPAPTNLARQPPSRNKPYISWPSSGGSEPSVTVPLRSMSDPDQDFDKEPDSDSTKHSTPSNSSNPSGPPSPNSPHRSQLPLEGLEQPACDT
Ribosomal protein S6 kinase alpha-5 (Homo sapiens), sequence (O75582 whole entry, looked up): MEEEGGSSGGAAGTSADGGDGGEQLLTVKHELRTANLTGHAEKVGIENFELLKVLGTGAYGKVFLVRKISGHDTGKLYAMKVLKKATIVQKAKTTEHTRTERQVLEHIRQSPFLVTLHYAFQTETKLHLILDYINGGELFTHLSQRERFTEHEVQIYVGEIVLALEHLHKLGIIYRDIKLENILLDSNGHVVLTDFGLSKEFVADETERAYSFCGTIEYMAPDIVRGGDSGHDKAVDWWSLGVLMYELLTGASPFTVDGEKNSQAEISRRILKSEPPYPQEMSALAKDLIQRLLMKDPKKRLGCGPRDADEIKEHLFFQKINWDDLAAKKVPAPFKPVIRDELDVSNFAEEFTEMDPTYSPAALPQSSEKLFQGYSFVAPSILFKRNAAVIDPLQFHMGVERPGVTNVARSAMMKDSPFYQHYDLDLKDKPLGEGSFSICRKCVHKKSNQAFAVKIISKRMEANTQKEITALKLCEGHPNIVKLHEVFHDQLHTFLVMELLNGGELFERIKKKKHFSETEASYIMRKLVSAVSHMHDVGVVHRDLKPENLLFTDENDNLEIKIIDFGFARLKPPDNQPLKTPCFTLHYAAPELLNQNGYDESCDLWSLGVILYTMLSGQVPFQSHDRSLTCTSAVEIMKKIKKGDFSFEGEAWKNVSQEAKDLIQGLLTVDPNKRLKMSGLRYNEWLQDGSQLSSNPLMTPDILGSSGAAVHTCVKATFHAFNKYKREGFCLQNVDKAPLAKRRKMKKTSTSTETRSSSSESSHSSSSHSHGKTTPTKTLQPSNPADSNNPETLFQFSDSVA
Protein kinase C eta type (Homo sapiens), sequence (P24723 whole entry): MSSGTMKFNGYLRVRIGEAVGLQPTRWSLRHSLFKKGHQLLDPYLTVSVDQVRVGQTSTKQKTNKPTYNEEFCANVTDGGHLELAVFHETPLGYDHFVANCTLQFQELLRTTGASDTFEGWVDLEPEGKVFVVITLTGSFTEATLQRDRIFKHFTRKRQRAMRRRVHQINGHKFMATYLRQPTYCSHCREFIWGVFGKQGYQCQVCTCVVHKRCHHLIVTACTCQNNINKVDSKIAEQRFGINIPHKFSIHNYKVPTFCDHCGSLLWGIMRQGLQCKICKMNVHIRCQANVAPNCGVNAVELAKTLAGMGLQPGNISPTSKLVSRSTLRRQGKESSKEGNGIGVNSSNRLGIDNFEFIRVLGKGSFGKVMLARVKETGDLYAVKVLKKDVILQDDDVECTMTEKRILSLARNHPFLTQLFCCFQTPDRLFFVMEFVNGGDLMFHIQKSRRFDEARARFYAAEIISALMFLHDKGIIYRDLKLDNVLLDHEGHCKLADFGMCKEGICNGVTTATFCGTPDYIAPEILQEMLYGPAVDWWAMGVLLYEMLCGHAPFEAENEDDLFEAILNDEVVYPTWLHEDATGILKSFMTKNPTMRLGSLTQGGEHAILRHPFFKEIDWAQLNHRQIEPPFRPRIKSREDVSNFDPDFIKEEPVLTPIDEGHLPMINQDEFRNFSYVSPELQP
Ribosomal protein S6 kinase beta-1 (Homo sapiens), sequence (P23443 whole entry, looked up): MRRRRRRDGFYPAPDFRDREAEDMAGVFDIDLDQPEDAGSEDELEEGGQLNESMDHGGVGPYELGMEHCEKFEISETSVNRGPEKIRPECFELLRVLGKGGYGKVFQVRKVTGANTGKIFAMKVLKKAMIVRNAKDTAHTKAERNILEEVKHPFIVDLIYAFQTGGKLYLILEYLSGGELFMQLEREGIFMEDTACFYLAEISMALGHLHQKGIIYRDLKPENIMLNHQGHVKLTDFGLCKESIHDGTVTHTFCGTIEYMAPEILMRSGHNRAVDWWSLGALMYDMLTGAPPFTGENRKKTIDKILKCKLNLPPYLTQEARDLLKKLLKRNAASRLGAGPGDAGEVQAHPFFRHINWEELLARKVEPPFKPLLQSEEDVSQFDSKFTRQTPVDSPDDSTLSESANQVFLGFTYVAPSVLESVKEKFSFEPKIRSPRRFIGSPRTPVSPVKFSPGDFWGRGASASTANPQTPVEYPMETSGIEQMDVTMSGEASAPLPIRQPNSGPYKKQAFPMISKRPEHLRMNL

SMILES | inhibition [1] | inhibition [2] | inhibition [3] | inhibition [4] | inhibition [5] | inhibition [6] | inhibition [7] | inhibition [8] | inhibition [9] | inhibition [10] | inhibition [11] | inhibition [12] | inhibition [13] | inhibition [14] | inhibition [15] | inhibition [16] | inhibition [17] | inhibition [18] | inhibition [19] | inhibition [20]
CC(C)c1ccc2c(c1)NC(=O)/C2=N/Nc1ccc(S(N)(=O)=O)cc1 | 2.04% | -2.97% | -0.17% | -1.37% | -0.47% | -2.62% | 0.04% | -1.31% | -0.81% | -1.36% | 0.82% | 1.46% | 0.47% | -0.57% | 0.11% | -0.04% | -5.38% | 2.07% | -1.13% | -0.1%
COc1cc2ncnc(Nc3ccc4c(cnn4Cc4ccccc4)c3)c2cc1OC | 1.92% | 0.94% | -0.95% | -0.76% | 7.1% | 7.6% | 1.21% | 2.89% | 0.98% | 1.35% | 0.98% | 0.6% | -0.11% | 0.53% | 0.88% | 0.81% | -2.42% | 5.6% | 3.69% | 2.66%
COC(=O)c1cncc(/C=C/c2c(C)cc(O)cc2C)c1 | -0.75% | 4.85% | -0.09% | 0.48% | 3.93% | 4.33% | 2.57% | 3.67% | 1.37% | 1.04% | -0.19% | 1.8% | 2.3% | 0.98% | 1.39% | 0.78% | 2.09% | 4.57% | 5.34% | 6.64%
CN(C)CCCn1c(-c2nonc2N)nc2cnccc21 | 1.89% | 16.4% | 4.34% | 22.6% | 8.29% | 28.7% | 3.18% | 13.9% | 2.39% | 13.2% | 1.51% | 2.1% | 3.18% | 0.8% | 3.62% | 1.86% | 14.5% | 6.38% | 10% | 4.42%
O=S(=O)(CCOCc1ccc(-c2ccc3ncnc(Nc4ccc(OCc5cccc(F)c5)c(Cl)c4)c3c2)o1)c1ccccc1 | 0.06% | -0.21% | 0.42% | 1.18% | 0.65% | 0.85% | -0.78% | 0.33% | -1.35% | -0.16% | -0.28% | 0.54% | -0.2% | 0.23% | 0.58% | -0.21% | -0.92% | 1.32% | 1.22% | 0.84%
Cc1ccc(O)cc1Nc1ccnc2ccc(S(C)(=O)=O)cc12 | -0.59% | 3.17% | -0.33% | 1.42% | 11.4% | 9.44% | 2.55% | 3.94% | 3.76% | 2.87% | 1.13% | 3.25% | 11.9% | 1.78% | 11.2% | 1.93% | 4.87% | 2.56% | 6.46% | 0.83%
CN(C)C(=O)O[C@H]1CN[C@H](C#Cc2cc3ncnc(Nc4ccc(OCc5cccc(F)c5)c(Cl)c4)c3s2)C1 | -0.3% | -0.73% | 0.58% | 2.77% | 2.4% | 4.95% | 0.06% | 4.03% | 0.89% | 2.08% | 1.92% | 2.32% | 4.73% | 0.57% | -0.37% | -1.06% | 0.39% | 1.05% | 1.68% | 3.2%
O=C1Nc2ccccc2/C1=C/Nc1ccc2[nH]c(=O)[nH]c2c1 | -0.3% | 1.93% | -0.63% | -1.04% | 3.99% | 5.92% | 3.86% | 16.6% | 2.55% | 11.1% | 9.34% | 2.27% | 4.1% | 0.57% | 2.34% | 0.19% | 4.33% | 3.3% | 3.84% | 2.03%
CN(c1ccc(NC(=O)Nc2ccc(OC(F)(F)F)cc2)cc1)c1ccnc(Nc2cccc(S(N)(=O)=O)c2)n1 | -5.74% | -0.82% | -0.58% | -2.72% | 0.92% | -1.11% | 2% | 4.78% | -0.25% | 1.95% | 0.37% | 1.4% | 2.04% | 0.02% | 0.85% | 0.45% | 0.52% | 0.81% | -0.51% | 2.48%
COc1cc(Nc2nccc(-c3cnn4ncccc34)n2)cc(OC)c1 | 0.39% | 3.14% | 1.06% | 3.3% | 1.61% | 7.26% | 2.85% | 15.7% | 1.87% | 6.59% | 3.22% | 2.46% | 10.7% | 12.4% | 64% | 0.12% | 8.95% | 3.16% | 3.86% | 0.71%
COc1ccc2ncnc(Nc3ccc(OCc4ccccc4)cc3)c2c1 | 0.54% | 2.68% | 0.54% | 0.8% | 1.25% | 0.63% | -3.48% | 1.47% | 1.08% | 0.96% | 1.04% | 2.11% | 1.43% | -0.06% | 1.22% | 0.57% | 2.16% | -0.44% | -0.65% | 0.01%
CCS(=O)(=O)c1ccc(OC)c(Nc2nccc(N(C)c3ccc4c(C)n[nH]c4c3)n2)c1 | -4.24% | -2.48% | 0.97% | 0.83% | 4.1% | 1.28% | 2.02% | 0.35% | 0.02% | 1.3% | -0.7% | 2.41% | 0.84% | 0.55% | 1.48% | 0.4% | -2.93% | 3.8% | 6.38% | 0.63%
CN(C)c1cc2c(Nc3ccc4c(cnn4Cc4ccccc4)c3)ncnc2cn1 | -0.16% | 0.83% | 1.04% | 1.67% | 3.83% | 6.2% | 2.42% | 6.24% | 2.01% | 3.88% | 2.47% | 1.45% | 1.92% | -0.01% | 0.82% | 0.49% | 1.62% | -1.26% | 1.17% | 0.1%
